In PubChem BioAssay AID2751 (The Scripps Research Institute Molecular Screening Center, 2010) one finds inhibition data, which are given here for 93 molecules.

The campaign covered roughly 320,000 compounds. About 2,200 (0.69%) were called active. This excerpt belongs to a sample that is enriched for actives. A number with no mark means an inactive call. Rule as the data show it: active = inhibition above about 43%; inactive = the rest.

The target of this assay is Prolyl endopeptidase-like (Homo sapiens) (UniProt Q4J6C6). Put plainly: human PREPL activity-probe blockers – biochemical, fluorescence polarization, primary screen (AID 2751).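 Also: 0% = enzyme with DMSO and 100% = wells lacking enzyme.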 As to conditions: recombinant PREPL, fluorescence polarization activity-based probe; at 5.96 µM; hits give high values.
Sequence of Prolyl endopeptidase-like (Homo sapiens) (Q4J6C6 whole entry, looked up): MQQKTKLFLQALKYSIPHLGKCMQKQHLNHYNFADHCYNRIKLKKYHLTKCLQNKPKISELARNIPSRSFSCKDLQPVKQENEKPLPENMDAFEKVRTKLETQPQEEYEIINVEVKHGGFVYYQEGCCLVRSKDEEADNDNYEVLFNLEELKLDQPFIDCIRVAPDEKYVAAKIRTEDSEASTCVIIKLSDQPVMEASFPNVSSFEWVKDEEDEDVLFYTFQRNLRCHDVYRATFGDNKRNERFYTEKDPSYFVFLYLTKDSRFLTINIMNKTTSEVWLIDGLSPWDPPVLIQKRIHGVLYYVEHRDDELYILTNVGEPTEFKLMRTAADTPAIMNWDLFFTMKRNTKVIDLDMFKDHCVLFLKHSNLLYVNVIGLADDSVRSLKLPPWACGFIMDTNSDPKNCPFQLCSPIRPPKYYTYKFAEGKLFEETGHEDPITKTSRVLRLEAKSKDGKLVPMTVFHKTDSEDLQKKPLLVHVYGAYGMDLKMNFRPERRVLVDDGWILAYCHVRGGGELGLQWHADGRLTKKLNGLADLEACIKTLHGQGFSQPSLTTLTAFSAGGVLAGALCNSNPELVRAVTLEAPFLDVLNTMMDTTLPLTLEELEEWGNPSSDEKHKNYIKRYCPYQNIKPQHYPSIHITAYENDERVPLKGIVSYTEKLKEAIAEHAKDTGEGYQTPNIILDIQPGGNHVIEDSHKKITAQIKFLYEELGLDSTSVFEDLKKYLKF
One may read the inhibition as the drop in the measured response relative to a control, in per cent. `COc1cccc(NC(=O)CN2CCN(CC(=O)Nc3ccccc3Cl)CC2)c1`: the inhibition is -3.67%. Regarding `O=C(c1cc2cc(F)ccc2[nH]1)N1CCN(c2ccc(F)cc2)CC1`, the inhibition was 18.5%. As to `CCN1C(=O)/C(=C\N2CCOCC2)SC1=S`, the inhibition was -9.93%. With `O=C1N[C@H](Cc2c[nH]c3ccccc23)COC(=O)[C@H](Cc2ccc(F)cc2)C/C=C\C[C@H]1CC(=O)N(CCO)Cc1ccccc1`, the inhibition is 45.9% (active). Take `COc1ccc(CSc2nnnn2-c2ccc(O)cc2)cc1F`: the inhibition is -18.7%.

As to `CCN(CC)CCn1c2c(c(SCC(=O)Nc3ccc(C(C)C)cc3)nc1=O)CCC2`, the inhibition was 23.1%. In the case of `CC(C)(C)C(=O)N1CCC[C@@]1(CO)C(=O)O` it was 6.21%; in that of `O=C1c2ccccc2C(=O)c2c1cccc2N1CCN(CCO)CC1`, 10%. For `CC[C@@H](C)[C@@H]1CN([C@@H](C)CN2CCC[C@H]2CN2C(N)=NC[C@H]2C(C)C)C(=N)N1CCc1ccc(Cl)c(Cl)c1`, the inhibition is 63.3% (active). On to `NC(=O)CSc1c[nH]c2ccccc12`, for which the inhibition was 7.6%. Turning to `CC(C)(CNC(=O)c1ccc(Cl)c(S(=O)(=O)N2CCc3ccccc3C2)c1)N1CCOCC1`, the inhibition is -27.3%. The same measure for `CCOc1ccc(N2C(=O)/C(=C/c3ccc(C)o3)N(C)C2=S)cc1`: 6.35%; for `O=C(C1CCCN1S(=O)(=O)c1ccc(Br)cc1)N1CCOCC1` (stereo not drawn): 12.8%; for `CC(C)C[C@H](CO)Nc1nc(N(C)c2cccc(Cl)c2)c2ncn(C(C)C)c2n1`: 12.1%.

Turning to `COC(=O)COc1ccc(S(=O)(=O)Nc2ccc(NC(C)=O)cc2)cc1`, the inhibition is 3.49%. Turning to `NC[C@H](Cc1ccccc1)NCCc1cc(C(F)(F)F)cc(C(F)(F)F)c1`, the inhibition was -11.6%. In the case of `CCCC[C@@H]1CN=C(N)N1CCc1cccc(F)c1` it was -6.23%; in that of `CNCC[C@H](Oc1ccc(C(F)(F)F)cc1)c1ccccc1`, 59% (active). Consider `O=C(C1Cc2ccccc2CN1C(=O)c1ccco1)N1CCN(c2ccccc2)CC1` (stereo not drawn), for which the inhibition was 12.9%. The same measure for `CN(CC(=O)Nc1ccc(Cl)c(C(F)(F)F)c1)C(=O)CCC(=O)c1ccccc1`: 1.31%. Turning to `O=C(CN(C(=O)c1csnn1)c1ccc(Br)cc1)NC1CCCC1`, the inhibition was 5.56%.

With `CCN(C(=O)COC(=O)C1CCN(S(=O)(=O)c2ccc(C)c(C)c2)CC1)C1CCS(=O)(=O)C1` (stereo not drawn), the inhibition was 16.8%. For the molecule `COc1ccccc1OCC(=O)Nc1c2c(nn1-c1ccc(F)cc1)CS(=O)(=O)C2`, the inhibition was -4.94%. For `CCOc1ccccc1C1CC(c2ccccc2)Nc2nc(N)nn21` (stereo not drawn), the inhibition is 5.16%. The same measure for `Cc1ccc(C(=O)NNC(=O)CSc2nnc3ccccn23)cc1`: -1.75%; for `Cc1n[nH]c(C)c1S(=O)(=O)N1CCCC(C(=O)Nc2ccc(Br)cc2)C1` (stereo not drawn): -17.7%; for `O=c1oc(-c2ccccc2NS(=O)(=O)c2ccc(Cl)cc2)nc2ccccc12`: 6.42%.

Take `CCOC(=O)c1ccc(N/C(=N/S(=O)(=O)c2ccccc2)c2ccccc2)cc1`: the inhibition is -3.53%. As for `Cc1cc(=O)n(C)c(=O)n1CCCNc1ccccc1`, the inhibition is 2.85%. `O=C(CSc1ncnc2sccc12)N1CCN(C(=O)c2cccs2)CC1`: the inhibition is 6.26%. For the molecule `c1ccc2c(NCC3CCCO3)nc(-c3ccncc3)nc2c1` (stereo not drawn), the inhibition was 5.66%. Take `O=C(OCc1nc2ccccc2[nH]1)C1CCCCC1`: the inhibition was 10.5%. For the molecule `C=CCNC(=O)c1sc(SC)cc1-c1ccc(Cl)cc1`, the inhibition was 1.62%.

On to `O=C(NN=Cc1ccc(N2CCOCC2)cc1)c1cc2ccccc2cc1O`, for which the inhibition is 19.7%.

With `C=CC(=O)OCCOCCOCCOCCOC(=O)C=C`, the inhibition was -0.81%.

For `CC1CCN(C(=O)c2ccc3c(=O)n4c(nc3c2)CCCCC4)CC1`, the inhibition was 10.4%. Consider `CCCC(C(=O)NCc1ccco1)N(C(=O)CNS(=O)(=O)c1ccccc1)C1CCCC1` (stereo not drawn), for which the inhibition is -3.85%. Take `CN=C1SC(CC(=O)Nc2ccc(C(=O)O)cc2)C(=O)N1C` (stereo not drawn): the inhibition is 1.69%.

With `CCCc1cc(=O)[nH]c2nnc(SCC(=O)Nc3nnc(SCC)s3)n12`, the inhibition was 0.4%. On to `CCN1/C(=C\c2ccc3ccccc3[n+]2CC)Sc2cc(C)ccc21`, for which the inhibition was 52.8% (active).

For `CC[N+](C)(CC)CCC[n+]1c(-c2ccccc2)c2cc(N)ccc2c2ccc(N)cc21`, the inhibition was 65.2% (active). On to `CC1CCN(C(=O)c2ccc3c(c2)NC(=O)CN3)CC1`, for which the inhibition was 57.5% (active). The same measure for `O=C(c1ccc(F)cc1)N1CCC(C(=O)N2CCN(S(=O)(=O)c3ccccc3Br)CC2)CC1`: 5.69%. For `CC(=O)Nc1ccc(S(=O)(=O)Nc2ccc(N3CCOCC3)c(F)c2)cc1`, the inhibition was 13.1%.

Consider `CCNc1c(NS(=O)(=O)c2ccc(C3CCCCC3)cc2)c(=O)oc2ccccc12`, for which the inhibition was 10.3%. On to `C#CCOCCOCCOCCNc1nc(N2CCN(C(=O)CCCCCCCCCCNC(=O)[C@H]([C@@H](C)CC)n3cc(CCCCN=C(N)N)nn3)CC2)nc(N2CCN(C(=O)CCCCCCCCCCNC(=O)[C@H](CO)n3cc(CCCSC)nn3)CC2)n1`, for which the inhibition is 29.9%.

For `C#CCOCCOCCOCCNc1nc(N2CCN(C(=O)CCCCCCCCCCNC(=O)Cn3cc(CCCCCN)nn3)CC2)nc(N2CCN(C(=O)CCCCCCCCCCNC(=O)[C@H](CO)n3cc(CCCSC)nn3)CC2)n1`, the inhibition is 75.8% (active). Turning to `CCC(=O)Nc1cc(C(F)(F)F)ccc1N1CCCC1`, the inhibition is 8.09%. Take `O=C1c2ccccc2C(=O)c2c1cccc2N1CCN(Cc2ccccc2)CC1`: the inhibition is 34.3%. With `COc1ccc(CCNC(=O)CN(c2ccccc2)S(C)(=O)=O)cc1`, the inhibition is 11.1%. Take `Cn1cnc(S(=O)(=O)Nc2ccc3c(c2)OCCO3)c1`: the inhibition is -9.35%. Turning to `Cc1ccc(N2CCN(/N=C/c3cccs3)CC2)cc1`, the inhibition is 10.6%.

Regarding `CCNC(=O)N(CC)C[C@H]1N[C@@](CC)(C(=O)OC)[C@H]2C(=O)N(Cc3ccccc3)C(=O)[C@@H]12`, the inhibition is 2.12%.

For `O=C(NCc1ccccc1Cl)C1CCC(CNc2c(N3CCCCC3)c(=O)c2=O)CC1` (stereo not drawn), the inhibition is 0.19%. In the case of `N=c1n(Cc2ccc(Cl)cc2)c2ccccc2n1CC(O)c1ccco1` (stereo not drawn), the inhibition is 16.6%. `Cc1ccccc1OCC(=O)Nc1ccc(N2CCN(C(=O)C(C)C)CC2)c(Cl)c1`: the inhibition was 49.4% (active). With `COc1ccc2cc1Oc1ccc(cc1)C[C@H]1c3cc(c(OC)cc3CCN1C)Oc1c(O)c(OC)cc3c1[C@H](C2)N(C)CC3`, the inhibition is 59% (active).

For the molecule `O=C1N=C(N2CCc3ccccc3C2)S/C1=C\c1ccc(O)cc1`, the inhibition was 47.4% (active). On to `COc1ccc2nc(N3CCCC(O)C3)c(C#N)cc2c1` (stereo not drawn), for which the inhibition was 19.4%. Consider `CC(C)CN(C(=O)CN1CCN(S(=O)(=O)c2ccccc2)CC1)c1c(N)n(CC(C)C)c(=O)[nH]c1=O`, for which the inhibition was 9.18%.

Take `O=C(c1cc(C(=O)N2CCN(c3ccc(F)cc3)CC2)cc([N+](=O)[O-])c1)N1CCN(c2ccc(F)cc2)CC1`: the inhibition was 43.4% (active).

Consider `C=CCOc1ccc(/C=C/C(=O)OCC(=O)NC(C)c2ccc(F)cc2)cc1` (stereo not drawn), for which the inhibition is 5.51%. The same measure for `Cc1cc(Nc2ccccc2)n(C(=O)c2ccc(N)cc2)n1`: 32.7%; for `Cc1ccc(S(=O)(=O)C2C(=O)NC3(C)CC2c2ccccc2O3)cc1` (stereo not drawn): -1.08%. On to `Cc1ccc(C23CC4CC(CC(C(=O)NCC(=O)O)(C4)C2)C3)cc1`, for which the inhibition was 5.03%. In the case of `CCC(CO)Oc1cc(NC(=O)c2ccc(Cl)cc2)c2ncn(C(C)C)c2c1` (stereo not drawn) it was 13%. `CCC(=O)Nc1ccc(C(=O)N2CCN(C(=O)c3ccco3)CC2)cc1`: the inhibition is -4%.

As to `CC(=O)N1CCN(c2ccc(NCc3ccc(C(C)C)cc3)cc2)CC1`, the inhibition is 66.9% (active).

As to `COc1ccc(/C=N/N=C/c2c[nH]c(=O)c(C#N)c2Nc2ccccc2)cc1`, the inhibition is 5.21%. Take `CCCc1cc(=S)n2c([nH]c3ccccc32)c1C#N`: the inhibition is 16%.

`Oc1c(CN2CCCC2)cc(COCc2ccccc2)c2cccnc12`: the inhibition was 63.8% (active). As to `COc1cccc2cc(C(N)=O)/c(=N\NC(=O)c3ccccc3)oc12`, the inhibition is -0.47%.

Consider `O=S(=O)(c1ccccc1)N1CN(Cc2ccc(F)cc2)c2nc3ccccc3nc21`, for which the inhibition is -7.37%. On to `Cc1ccc(NS(=O)(=O)c2ccc(N/N=C/c3ccccc3OCC(=O)O)c([N+](=O)[O-])c2)c(C)c1`, for which the inhibition was 49.9% (active). The same measure for `COc1cccc(NC(=O)c2nn(C34CC5CC(CC(C5)C3)C4)cc2[N+](=O)[O-])c1`: 1.65%; for `S=C(NCCC1=CCCCC1)Nc1ccccc1`: 9.47%; for `Cc1ccc(Nc2ccccc2N)cc1`: 47.5% (active). The same measure for `CCC(CO)Oc1cc(NC(=O)c2cccc(F)c2)c2ncn(C(C)C)c2c1` (stereo not drawn): 3.94%; for `C=Cn1cc[n+](CC(=O)c2ccc(OC)c(OC)c2)c1`: 19.9%; for `Cc1ccc(Cn2c(SCC(=O)N/N=C/c3ccccc3OCC(=O)O)nc3ccccc32)cc1`: -29%.

As for `C[C@H](NC(=O)c1ccccc1Cl)C(=O)OCC(=O)N1CCN(c2ccccc2)CC1`, the inhibition was 13.3%. `Cc1ccc(C)c(NC(=O)C2Cc3ccccc3CN2C(=O)OCc2ccccc2)c1` (stereo not drawn): the inhibition is -31.7%. `C=CCN1C(=O)C(Cc2ccc(OCC)cc2)SC1=Nc1ccc(C(=O)O)cc1` (stereo not drawn): the inhibition is -7.27%. `COc1ccc(C(=O)C2CCCN(C(=O)c3cnsn3)C2)c(C)c1` (stereo not drawn): the inhibition was 13.4%. Regarding `COc1cc2c(cc1O)[C@H](Cc1ccc(Oc3cc(C[C@@H]4NCCc5cc(OC)c(O)cc54)ccc3O)cc1)NCC2`, the inhibition was 46.2% (active).

For the molecule `CCOC(=O)c1cc(C#N)c(N2CCCCC2)nc1-c1ccccc1`, the inhibition is -11.5%. Take `CC1CCN(C2=NC(=O)/C(=C/c3ccc(O)cc3)S2)CC1`: the inhibition is 12.1%. In the case of `Cc1cc(-c2nnc(SCC(=O)Nc3ccc(F)cc3)n2N)n[nH]1`, the inhibition was -0.73%. The same measure for `CCC(CO)Oc1cc(NC(=O)c2cccc3ccccc23)c2ncn(C(C)C)c2c1` (stereo not drawn): 18.7%. For the molecule `CC(C)(C)Nc1nc(-c2ccccn2)nc2ccccc12`, the inhibition is 47.1% (active). For `CCn1nc(C)cc1C(=O)N1CCCC(C(=O)c2cccc(OC)c2)C1` (stereo not drawn), the inhibition is -1.89%. `Cc1ccc(S(=O)(=O)c2nc(-c3cccs3)oc2NCc2cccnc2)cc1`: the inhibition is 8.75%. For the molecule `Cn1c(CCN2CCCCCC2)nc2cc(NC(=O)Nc3ccccc3)ccc21`, the inhibition was 53% (active).
